Laboratory results taken from PubChem BioAssay AID1117319 (Southern Research Institute, 2015).
Where “and” joins values, the source holds several entries; their conditions need not be identical. Equal entries are not always repeated. About 1,500 (0.58%) of roughly 260,000 compounds were called active. Inconclusive results (about 5%) are left out.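 Rule for the calls: active = inhibition above a set limit at one or more doses, reproduced on every date tested; inconclusive = results disagree between test dates, or hit never tested in dose response; inactive = the rest.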 A selection follows. Measured potencies and affinities stand elsewhere.

biological target: Virion infectivity factor (Human immunodeficiency virus type 1 group M subtype B (isolate BH10)) + Virion infectivity factor (Human immunodeficiency virus type 1 group M subtype B (isolate BRU/LAI)) + Virion infectivity factor (Human immunodeficiency virus type 1 group M subtype B (isolate PCV12)) + Virion infectivity factor (Human immunodeficiency virus type 1 group M subtype B (isolate HXB2)) + DNA dC->dU-editing enzyme APOBEC-3G (Homo sapiens) (UniProt P69720+P69721+P69722+P69723+Q9HC16); assay: HIV-1 Vif–A3G interaction blockers – biochemical, TR-FRET, GST-Vif 1-94, biotin-A3G peptide, dose response retest, primary screen (AID 1117319); conditions: TR-FRET GST-Vif / biotin-A3G peptide binding; stronger effect = higher value;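 note: Vif residues 1-94 fused to GST binding biotinylated APOBEC3G peptide 110-148; 0% = full assay without inhibitor and 100% = GST in place of GST-Vif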

SMILES	inhibition
O=C(Nc1ccc(S(=O)(=O)N2CCOCC2)cc1)c1cc(-c2ccccc2O)n[nH]1	-5.69% (inactive)
CSCCC(NS(=O)(=O)c1ccc(C)cc1)C(=O)NCC(C)(C)N1CCOCC1 (stereo unspecified)	26.5% (inactive)
CCOc1cc(C(=O)Oc2cc(C)[nH]c(=O)c2[N+](=O)[O-])cc(OCC)c1OCC	-2.15% (inactive)
CCCC(=O)Nc1nnc(-c2ccco2)s1	5.96% (inactive)
CC(C)C(=O)Nc1nnc(-c2ccco2)s1	-4.43% (inactive)
O=C(COC(=O)Cn1cnc2ccccc2c1=O)NCc1ccccc1	-5.43% (inactive)
COCCn1c(C)cc(C(=O)COC(=O)c2c(C)nn(Cc3ccccc3)c2C)c1C	15.2% (inactive)
Cc1nn(Cc2ccccc2)c(C)c1C(=O)OCC(=O)c1cc(C)n(CC(F)(F)F)c1C	13.3% (inactive)
C=CCOc1ccc(CNc2nccs2)cc1OC	-2.98% (inactive)
Cn1nnnc1SCc1cc(=O)n2ccsc2n1	8.97% (inactive)
COc1ccc(OCCNC(=S)Nc2cccc3ccccc23)cc1	2.41% (inactive)
O=C(NC(NC(=S)Nc1cccc(C(=O)O)c1)C(Cl)(Cl)Cl)OCc1ccccc1 (stereo unspecified)	16% (inactive)
CCCCOC(=O)c1cc(C)nc2ccc(Br)cc12	10.8% (inactive)
CC1=C(C(=O)Nc2ccccc2)C(c2ccco2)NC(=S)N1 (stereo unspecified)	-0.58% (inactive)
CC1=C(C(=O)Nc2ccccc2)C(c2ccco2)NC(=O)N1 (stereo unspecified)	-0.31% (inactive)
N#C/C(=C\c1cccs1)C(=O)N1CCOCC1	4.24% (inactive)
CCOc1ccc(-n2cc(C(=O)NCCOC)c3cc(OC)c(OC)cc3c2=O)cc1	-0.11% (inactive)
CC1=CCC2C(=O)N(c3ccc4ccccc4n3)C(=O)C2C1 (stereo unspecified)	3.04% (inactive)
O=C(COC(=O)c1n[nH]c(=O)c2ccccc12)c1ccc(Cl)cc1	-6% (inactive)
COc1cc(C2CC(=O)c3c(O)cc(O)cc3O2)ccc1O (stereo unspecified)	9.19% (inactive)
COc1ccc([C@H]2CC(=O)c3c(O)cc(O)cc3O2)cc1O	9.99% (inactive)
Cc1nnc(SCc2cc([N+](=O)[O-])cc3c2OCOC3)n(N)c1=O	20.5% (inactive)
O=[N+]([O-])c1cc2c(c(CSc3ncccn3)c1)OCOC2	1.34% (inactive)
COc1ccc(CCNC(=O)COc2coc(CN3c4ccccc4CC3C)cc2=O)cc1OC (stereo unspecified)	3.96% (inactive)

SMILES	inhibition
CCOC(=O)c1oc2ccc(/C=N/O)c(Cl)c2c1C	-0.46% (inactive)
CC1CN(C(=O)COC(=O)c2cnc(Cl)c(Cl)c2)CC(C)O1 (stereo unspecified)	-12.2% (inactive)
Nc1ncnc2c1ncn2[C@@H]1O[C@H](CNC(=O)[C@@H]2C[C@H](F)CN2)[C@@H](O)[C@H]1O	-0.68% (inactive)
COc1cccc(CNc2ccc(F)c([N+](=O)[O-])c2)c1O	-12% (inactive)
COCCCn1c(=NC(=O)c2ccncc2)c(C#N)cc2c(=O)n3cccc(C)c3nc21	3.9% (inactive) and 7.65% (inactive)
CCCCn1c(=NC(=O)c2ccc3c(c2)OCO3)c(C#N)cc2c(=O)n3cccc(C)c3nc21	6.53% (inactive)
O=C(c1cccc(S(=O)(=O)N2CCc3ccccc32)c1)N1CCN(c2ccccn2)CC1	-7.91% (inactive)
Cc1cnc(C(=O)OCC(=O)Nc2cc(-c3cc(C)c(C)cc3C)nn2-c2ccccc2)cn1	3.14% (inactive)
S=c1[nH]nc(-c2cc(-c3ccco3)[nH]n2)n1-c1cccc2ccccc12	16.8% (inactive)
COc1ccccc1-n1c(-c2cc(-c3ccc(F)cc3)n[nH]2)n[nH]c1=S	0.73% (inactive)
S=c1[nH]nc(-c2cc(-c3ccco3)[nH]n2)n1-c1ccccc1	4.55% (inactive)
COc1ccccc1-n1c(-c2ccco2)n[nH]c1=S	-2.63% (inactive)
Cc1cc2c(cc1C)NC1=C(N2)OC(c2cccc(O)c2)C1=O (stereo unspecified)	5.24% (inactive)
NS(=O)(=O)c1ccc(CCNC(=O)CSc2ccsc2[N+](=O)[O-])cc1	4.39% (inactive)
CC(=O)N1CCN(C(=O)CCNC(=O)c2ccc(Br)cc2)CC1	0.92% (inactive)
CCN1CCN(c2nc3ccccn3c(=O)c2/C=C(\C#N)S(=O)(=O)c2ccccc2)CC1	-0.55% (inactive)
COC(=O)c1ccc(C(=O)NN)cc1	-8.26% (inactive)
Cc1cccc(NC(=O)Cc2ccc(F)cc2)c1	-2.86% (inactive)
Cc1ccc(NC(=O)CCc2nc(-c3cccs3)no2)c(Br)c1	0.83% (inactive)
Fc1ccccc1/C=C/c1ccc2ccccc2n1	1.57% (inactive)
C(=C\c1ccc2ccccc2n1)/c1ccccc1	10.9% (inactive)
CN(C)c1c2ccccc2nc2c(F)c(F)c(F)c(F)c12	-2.85% (inactive)
Cc1c(N(C)C)nc2ccccc2c1N	-3.71% (inactive)
CNC(=O)COc1coc(CN2CCN(c3cccc(Cl)c3)CC2)cc1=O	6.04% (inactive)

SMILES	inhibition
CCOC(=O)N/N=C(/c1ccccc1)C1CCCCC1	-4.75% (inactive)
CCOc1ccccc1OCC(=O)NC1CCCCC1	-0.58% (inactive)
CCN(C(=O)COC(=O)/C=C/c1cnc2ccccc2n1)c1ccccc1	-2.53% (inactive)
CCOCC(=O)OCC(=O)Nc1cc(OC)c([N+](=O)[O-])cc1C	7.7% (inactive)
COc1cccc(-c2nnc(SCC(=O)Nc3cc(C)ccc3OC)n2N)c1	3.89% (inactive)
CCn1cc[n+](C)c1P(c1ccccc1)c1ccccc1	3.82% (inactive)
COCCCn1c(=O)c2sccc2n2c(CCCC(=O)NCc3ccccc3OC)nnc12	-3.09% (inactive)
O=[N+]([O-])c1ccc(Cl)c(S(=O)(=O)NC2=NCCC2)c1	-7.04% (inactive)
Cc1ccc([N+](=O)[O-])cc1S(=O)(=O)Nc1cccc(S(=O)(=O)NC2=NCCC2)c1	3.32% (inactive)
CC1(C)CC(=O)C=C(c2n[nH]nc2-c2ccc(F)c(F)c2)C1	-13.9% (inactive)
CCOC(=O)c1cc(-c2ccc(OC)cc2OC)nn1-c1ccc(C(=O)O)cc1	4.72% (inactive)
CC(C)N1CCc2c(sc(NC(=O)c3ccc(S(=O)(=O)N4CCOCC4)cc3)c2C(N)=O)C1	-2.18% (inactive)
CN1CCc2c(sc(NC(=O)c3ccc(S(=O)(=O)N4CCOCC4)cc3)c2C(N)=O)C1	18.7% (inactive)
Cc1c(C(=O)N(C)Cc2nc3ccccc3c(=O)[nH]2)oc2ccccc12	-2.36% (inactive)
O=C1C=C(NCc2ccc(Cl)cc2)CC(c2ccco2)C1 (stereo unspecified)	32.3% (inactive)
O=C1C=C(Nc2ccc(Cl)cc2Cl)CC(c2ccco2)C1 (stereo unspecified)	2.86% (inactive)
Cc1ccc(NC2=CC(=O)CC(c3ccco3)C2)c(N)c1 (stereo unspecified)	23.3% (inactive)
Cc1ccc(C2CC(=O)C=C(NCC(C)C)C2)cc1 (stereo unspecified)	3.68% (inactive)
Cc1ccnc(NC(=O)c2ccc3c(c2)OCO3)c1	4.65% (inactive)
Cc1cc(C)c2c(c1)/C(=N\N=c1\sc3ccccc3n1C)C(=O)N2	0.52% (inactive)
Cc1cccc2c1NC(=O)C2=O	32.4% (inactive)
COc1ccc(OC)c(NC(=O)CCN2CCCCC2)c1	-3.02% (inactive)
COc1ccc(OC)c(NC(=O)CCN2CCN(C)CC2)c1	2.28% (inactive)
N#Cc1cccc(NC(=O)CSc2nnc(-c3n[nH]c4ccccc34)o2)c1	-4.45% (inactive)

SMILES	inhibition
Cc1cc(C(=O)COC(=O)c2ccccc2Br)c(C)n1CC1CCCO1 (stereo unspecified)	30.3% (inactive)
CCn1c(C)cc(C(=O)CN2C(=O)c3ccccc3S2(=O)=O)c1C	6.44% (inactive)
Cc1cccc(-n2nnnc2SCC(=O)c2cc(C)n(CC3CCCO3)c2C)c1 (stereo unspecified)	22.8% (inactive)
Cc1ccc(-n2nnnc2SCC(=O)c2cc(C)n(CC3CCCO3)c2C)cc1 (stereo unspecified)	-3.58% (inactive)
Cc1cc(C(=O)COC(=O)c2ccccc2O)c(C)n1CC1CCCO1 (stereo unspecified)	-14.1% (inactive)
CCCn1c(C)cc(C(=O)CN2C(=O)c3ccccc3S2(=O)=O)c1C	0.72% (inactive)
COc1ccc(OCC(=O)Nc2ccc(OC)c(S(=O)(=O)N3CCCCC3)c2)cc1	-0.4% (inactive)
N#CC1=C(S)N=C(N)C(c2nc(-c3ccccc3)cs2)C12CCCCC2 (stereo unspecified)	13.7% (inactive)
CCOC(=O)c1ccc(NC(=O)CSc2nnc(Cn3c(=O)sc4ccccc43)n2C)cc1	-11.7% (inactive)
O=C(CN(C(=O)CNS(=O)(=O)c1ccc(F)cc1)C1CCCC1)NCc1ccco1	-8.82% (inactive)
COC(=O)Cn1cnc2c(nnn2-c2ccc(OC)cc2)c1=O	-8.1% (inactive)
O=C(/C=N/O)NCc1cccnc1	-3.6% (inactive)
O=C(N=C1SC2CS(=O)(=O)CC2N1c1ccc(Br)cc1)C1CCCO1 (stereo unspecified)	2.67% (inactive)
NC(=O)CN1C(=O)/C(=c2\sc3nc(=O)c(Cc4ccccc4)nn3c2=O)c2ccccc21	-13.2% (inactive)
COC(=O)c1cc(Br)c(=O)n(CC(C)C)c1	4.6% (inactive)
CC(C)c1cc(C(=O)OCC(=O)NC2CC2)c(O)c(C(C)C)c1	1.52% (inactive)
CC1CCCCN1c1ccc(N)cc1C(N)=O (stereo unspecified)	0.06% (inactive)
Nc1cc(C(=O)O)ccc1N1CCCCCC1	8.01% (inactive)
COC(=O)c1ccc(N2CCCCC2)c(N)c1	24.1% (inactive)
NC(=O)c1cc(N)ccc1N1CCCCC1	-6.02% (inactive)
Cc1cccc(NC(=O)C2SC(=Nc3c(C)cccc3C)C(C(=O)N3CCOCC3)=C2N)c1 (stereo unspecified)	13.6% (inactive)
N#Cc1ccccc1CN1C(=O)NC(Cc2c[nH]c3ccccc23)C1=O (stereo unspecified)	-3.01% (inactive)
COc1ccc(/C=N/NC(=O)c2ccc3c(c2)OCO3)cc1	-0.02% (inactive)
COc1ccc(C(=O)N/N=C/c2ccc(SC)cc2)cc1	-0.44% (inactive)
